Hit rate of the full screen: of about 360,000 compounds, about 17,000 (4.7%) were called active. Another 5% or so got no clear call; they are omitted. Shown is part of a subset that was picked to be rich in actives. Unmarked numbers belong to inactive results. Cut-off read from the data, not from the text of the source: active = activity change below about -50%; inconclusive = mostly about -30% to -49%; inactive = weaker than that.

The values that follow come from PubChem BioAssay AID743279 (National Center for Advancing Translational Sciences (NCATS), 2014).
% is set by controls: 0 for no effect and ±100 for the full control effect.

This assay is described as follows: qHTS for Inhibitors of Inflammasome Signaling: IL-1-beta AlphaLISA Primary Screen. Conditions: THP-1 LPS/ATP IL-1B secretion, 16 h; at 57.5 µM, hits give low values. In outline:
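THP-1 cells pretreated 1 hr with compounds (up to 57.5 uM final), then stimulated with LPS (250 ng/mL final) plus ATP (1.25 mM final); secreted IL-1B measured by AlphaLISA after 16 hr, decreased signal indicating inhibition.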
(In general: qHTS replaces the single test concentration by a dilution series.)
With `CCCCc1c(-c2ccc(Cl)cc2)ncn1CCc1ccccc1OC`, the activity change was -109% (active).

With `CCOC(=O)NC(=O)/C(C#N)=C\c1ccccc1`, the activity change is 3.54%.

Take `CC(Sc1ccc(S(=O)(=O)N2CCN(C)CC2)cn1)C(=O)NC1CCCC(C)C1C` (stereo not drawn): the activity change was -7.4%.

For `CCCCN1C(=O)C(CC(=O)NCc2cccs2)CC(C(=O)N2CCOCC2)=C1C` (stereo not drawn), the activity change was 34.2%.

For the compound `CN1CN(C)c2ccc([N+](=O)[O-])c3cccc1c23`, the activity change is -18.1%.

Consider `CN(Cc1ccccc1)CC(O)COc1ccc(CNCc2cc3ccccc3s2)cc1` (stereo not drawn), for which the activity change is -52.3% (active).

Consider `Cc1cccc(C)c1N1CCN(S(=O)(=O)N2CCCCC2)CC1`, for which the activity change was -53.3% (active).

Regarding `COc1ccc(Nc2ncnc3sc(C)cc23)cc1`, the activity change is 1.88%.

In the case of `Cc1nc2ccccc2c(=O)n1NC(=O)c1ccc(Cl)c([N+](=O)[O-])c1`, the activity change is -60.1% (active).

In the case of `CCCCn1c(CCCNC(=O)CC)nc2ccccc21`, the activity change was 36.3%.

In the case of `CCNC(=O)N(CC)C[C@H]1N[C@@](CC)(C(=O)OC)[C@H]2C(=O)N(Cc3ccccc3)C(=O)[C@@H]12`, the activity change was 36%.

On to `CCOC(=O)[C@]12CCCC=C1N(Cc1ccc(Cl)cc1Cl)C(=O)[C@H](CC(=O)N1CCCCC1)C2`, for which the activity change is -12.7%.

Turning to `O=C(NCC(F)(F)F)c1ccc(S(=O)(=O)NCCc2ccc3c(c2)OCCO3)cc1`, the activity change was -14.1%.

As for `Cc1ccccc1NC(=O)Cc1nc(COC(=O)CNC(=O)c2ccc(Cl)cc2Cl)cs1`, the activity change was 11%.

`O=C(Nc1cccc([N+](=O)[O-])c1)c1ccc2c(c1)OCO2`: the activity change was -4.35%.

For `Cc1ccc(C(=O)Nc2ccc(NC(=O)c3cccs3)cc2)c(C)c1`, the activity change is -12.6%.

As to `COc1ccc(/C=C(\NC(=O)c2ccc(OC)c(OC)c2)C(=O)NCCc2c[nH]c3ccccc23)cc1`, the activity change was -11.1%.

For `CN(CCc1ccccc1)C(=O)c1cccc(NC(=O)Cc2cccc(NC(=O)C3CCCN(C(=O)CCc4ccccc4)C3)c2)c1` (stereo not drawn), the activity change is -21.4%.

As to `O=C1OC(Oc2ccc(Br)cc2)(c2ccccc2)c2ccccc21` (stereo not drawn), the activity change was -13.8%.

With `Cc1c(C(=O)N2CCN(c3ccc(F)cc3)CC2)oc2c1C(=O)CCC2`, the activity change was 14.7%.

As for `c1ccc2c(NC3C4CC5CC(C4)CC3C5)nc(N3CCOCC3)nc2c1` (stereo not drawn), the activity change was -79.7% (active).

`Cc1ccc(N=C2NC(=O)/C(=C/C=C/c3ccco3)S2)cc1C`: the activity change is -91.3% (active).

Turning to `CC(OC(=O)CCC(=O)c1ccccc1)C(=O)Nc1ccc(F)cc1` (stereo not drawn), the activity change is 9.85%.

With `CCN(CC)C(=O)N1CCN(C(=O)c2ccc(C)cn2)CC1`, the activity change is 13.6%.

Consider `CCC(CC)COC(=O)C1=C(C)NC(=O)NC1c1ccc([N+](=O)[O-])cc1` (stereo not drawn), for which the activity change is -2.87%.

As for `CCC(C)N1C(=O)S/C(=C/c2ccc(Sc3nc4ccccc4[nH]3)o2)C1=O` (stereo not drawn), the activity change was -96.1% (active).

For the compound `Oc1c(CN2CCOCC2)ccc(CN2CCOCC2)c1O`, the activity change is 14.4%.

Take `O=C(/C=C/NNC(=O)c1cccc(Br)c1)c1ccccc1`: the activity change is -15.9%.

With `CCC(=O)Nc1nc(OC)cc(OC)n1`, the activity change was 5.6%.

With `CC(C)Nc1nc(NCCOc2ccccc2Cl)c2sccc2n1`, the activity change was -90.6% (active).

For the compound `CN(C)CCN(C(=O)C1CCCCC1)c1nc2cc3c(cc2s1)OCO3`, the activity change is -5.98%.

For the compound `CCOc1cc(C(C(=O)NCC2CCCO2)N(C(=O)Cn2nnc3ccccc32)c2cccc(OC)c2)ccc1O` (stereo not drawn), the activity change was -7.04%.

On to `O=C(/C=C/c1ccc(Cl)c([N+](=O)[O-])c1)c1ccc(O)cc1`, for which the activity change is -99.9% (active).

In the case of `CCNC(=S)NNC(=O)C1CCN(Cc2ccccc2)CC1`, the activity change is -12.8%.

For `Cc1nnc(NC(=O)CCCOc2ccccc2)s1`, the activity change was 19.1%.

`Cc1nc(-c2ccccc2)sc1C(=O)/C=C/N(C)C`: the activity change is -11.9%.

As for `NC1=NC(c2ccc([N+](=O)[O-])cc2)N(c2ccc(F)cc2)C(N)=N1` (stereo not drawn), the activity change was -52.3% (active).

`Nc1cccc(OCCCCCOc2cccc(N)c2)c1`: the activity change is -27.6%.

Take `O=c1c2c(nc3cc(-c4cccc(Cl)c4)[nH]n13)CCCC2`: the activity change was -102% (active).

With `COc1ccccc1C(=O)NC(=S)Nc1ccc(N2CCOCC2)cc1`, the activity change is -16.4%.

With `COc1cc(/C=C2/C(=O)ON=C2C)ccc1OCc1ccccc1F`, the activity change is -99.7% (active).

In the case of `CCOC(=O)COn1c(=O)c(-c2ccc(OCC)cc2)[n+]([O-])c2ccccc21`, the activity change was 4.15%.

As to `Cc1cccc(CN2CCC(CNC(=O)Nc3ccc(F)c(Cl)c3)CC2)c1`, the activity change is -107% (active).

As for `CCc1ccccc1OCC(=O)Nc1nnc(C2CC2)s1`, the activity change is -16.9%.

Regarding `CC(C)(C)c1ccc(Cn2nnc3c(=O)[nH]c(C4CCCN(C(=O)c5ccco5)C4)nc32)cc1` (stereo not drawn), the activity change was -12.5%.

Regarding `O=C(Cc1ccc(Cl)c(Cl)c1)Nc1ccc(SC(F)F)cc1`, the activity change is -96% (active).

With `O=C(/C=C/c1ccc(Cl)cc1Cl)c1cccnc1`, the activity change is -59.5% (active).

On to `CC(=O)OCCN(CCCn1c(-c2ccncc2)nc2ccccc21)c1nc(-c2ccc(C)cc2)cs1`, for which the activity change was 14.2%.

As to `CCOC(=O)CSc1nncc2ccc(OC)c(OC)c12`, the activity change was -8.55%.

Consider `O=C(CN(C(=O)CCC(=O)Nc1nccs1)c1ccc(F)cc1)NCc1ccc2c(c1)OCO2`, for which the activity change was -10.1%.

For `CCCc1nc2c3ccccc3ccn2c1Cc1ccccc1C(F)(F)F`, the activity change was 17.7%.

On to `C#CCOCCOCCOCCNc1nc(N2CCN(C(=O)[C@H](CCCCN)n3cc(CCC(=O)O)nn3)CC2)nc(N2CCN(C(=O)[C@H](CCCCN)n3cc(CC(C)O)nn3)CC2)n1` (stereo partly drawn), for which the activity change is 3.3%.

As for `O=C(O)C(=Cc1ccc([N+](=O)[O-])cc1)CCc1ccccc1`, the activity change is 0.991%.

In the case of `CCC(c1nnnn1Cc1ccccc1)N(Cc1cc2cc(OC)ccc2[nH]c1=O)CC1CCCO1` (stereo not drawn), the activity change is 0%.

In the case of `O=S(=O)(NCCc1ccccn1)c1cc(Cl)cc(Cl)c1O`, the activity change is 0%.

Consider `COc1ccc(-n2ncc3c(SCC(=O)NNC(C)=O)ncnc32)cc1`, for which the activity change was -3.94%.

In the case of `COc1ccc(OC)c(C(O)c2ncc(-c3cccc(C(F)(F)F)c3)[nH]2)c1` (stereo not drawn), the activity change is 0%.

On to `Nc1cc(=O)n(Cc2ccccc2)c(=O)n1Cc1ccccc1`, for which the activity change was -0.791%.

Take `CCn1c(=S)[nH]c2cc(S(=O)(=O)N3CCOCC3)ccc21`: the activity change was 46.6%.

As to `Cc1c(CN2CCC(CO)(CCOc3ccccc3)CC2)[nH]c2ccc(Cl)cc12`, the activity change was -96.7% (active).

Turning to `O=C1N=C(N2CCOCC2)S/C1=C\C=C/c1ccccc1`, the activity change is -18%.

For the compound `O=C(c1cccs1)N1C[C@H](n2cc(C3CC3)nn2)[C@@H](O)C[C@@H]1c1ccccc1`, the activity change was 0.261%.

On to `CCOC(=O)CSc1nccc(N(C)C)c1C#N`, for which the activity change was -70.3% (active).

Take `Nc1ccc(C(=O)N2CCN(S(=O)(=O)c3ccc(Cl)cc3)CC2)cc1[N+](=O)[O-]`: the activity change was -21.1%.

For the compound `NC(N)=Nc1nc(-c2ccccc2)c2cc(Cl)ccc2n1`, the activity change is -81.6% (active).

On to `Clc1ccc(CN2CCN(/N=C/c3cccnc3)CC2)cc1`, for which the activity change was 11.9%.

Turning to `CCN(CC)CCn1c2c(c(SCC(=O)Nc3ccc(C(C)C)cc3)nc1=O)CCC2`, the activity change is 7.71%.

With `Cc1nn(-c2ccccc2)c(C)c1/C=N/NC(=O)CSc1nc2ccccc2c(=O)n1-c1ccccc1`, the activity change is 12%.

With `O=[N+]([O-])c1ccc(CN2CC(N3CCC(c4ccccc4)CC3)CS2(=O)=O)cc1` (stereo not drawn), the activity change was -10.2%.

For `CCCCn1nnnc1C(c1cc2ccccc2o1)N(C)Cc1ccc(Cl)c(Cl)c1` (stereo not drawn), the activity change is 1.13%.

On to `CN(C)/C(=N\OC(=O)c1ccccc1)c1nonc1N`, for which the activity change is 23.1%.

Turning to `Cc1ccc(S(=O)(=O)c2cc3c(=O)n4cccc(C)c4nc3n(CCc3ccccc3)c2=N)cc1C`, the activity change was 20.8%.

Consider `COc1cc(C(=O)NNC(=O)CN2C(=O)NC3(CCCC3)C2=O)cc(OC)c1OC`, for which the activity change was -7.47%.

Regarding `CSc1ncc(C(=O)NCCCc2ccccc2)c(C)n1`, the activity change was 0%.

Take `c1ccc(CNCc2ccc(CNCc3ccccc3)cc2)cc1`: the activity change is -20.3%.

With `CCCCNC(=O)CN1C(=O)NC(Cc2ccccc2)(Cc2ccccc2)C1=O`, the activity change was 4.67%.

For the compound `CC(=O)c1ccc(NC(=O)C(C)NCc2ccc(Cl)cc2)cc1` (stereo not drawn), the activity change is -14.8%.

For `COc1ccc(OCC(O)CN(C)C(=O)C(C)Oc2ccccc2)cc1` (stereo not drawn), the activity change is -1.85%.

Regarding `CC(C)CN1C(=O)CN(S(C)(=O)=O)CC1(C)C(=O)NCc1ccccc1` (stereo not drawn), the activity change was 37.5%.

For the compound `COc1ccc(C(=O)COC(=O)c2ccc3ccccc3n2)cc1`, the activity change was 3.46%.

Regarding `COc1ccc(/C=N/Nc2cc(N3CCOCC3)nc(C)n2)c(OC)c1`, the activity change is -8.96%.

On to `Cc1nc2ccccc2c(C(=O)O)c1-c1ccccn1`, for which the activity change was 12.8%.

Turning to `C=CCn1c(CCNC(=O)c2ccccc2F)nnc1SCC(=O)Nc1ccc(OC)cc1`, the activity change is 0.328%.

For `CCN1C(=O)[C@@H]2[C@@H](c3ccc(-c4ccc(OC)cc4)c(OC)c3)N3CCC[C@@]3(C(=O)OC)[C@@H]2C1=O`, the activity change was -7.49%.

Take `O=C1OCC2=C1C(c1ccc(Cl)cc1)c1cc3c(cc1O2)OCO3` (stereo not drawn): the activity change is -0.909%.

As to `CC(=O)Nc1c2c(nn1-c1ccc(C)cc1C)CS(=O)C2` (stereo not drawn), the activity change was 13.7%.

Consider `C/C=C/c1ccc(OCCCCN2CCC(C)CC2)c(OC)c1`, for which the activity change was -54% (active).

Regarding `O=C(c1ccc(=O)[nH]c1)N(Cc1ccco1)C1(C(=O)NC2CCCCC2)CCCCC1`, the activity change is -5.54%.

For the compound `CC(C)(O)C#Cc1ccc(CN2CCC(CO)(CCc3ccccc3)CC2)cc1`, the activity change was -1.38%.

With `Cc1ccccc1S(=O)(=O)N1[C@@H](c2cccc(Cl)c2)C(C(=O)OC(C)(C)C)=CC[C@H]1c1ccc(Cl)cc1`, the activity change was -7.69%.

For the compound `Cc1ccc(-c2nc3c(Cl)cc(C(F)(F)F)cn3c2Cc2cccc(Cl)c2)cc1`, the activity change was 41.1%.

`Cc1c(O)c(C)c2c(c1O)C(=O)C[C@@H](c1ccccc1)O2`: the activity change is 40.2%.

`CCOc1cc(-c2cc(-c3ccc(NC(C)=O)cc3)nc(N)c2C#N)ccc1O`: the activity change was -53.1% (active).
